A selection: hits, their analogues and other compounds. The true share with any hit is near 10%.
HCT116 PTEN-null: growth suppressors of cells with PTEN tumor suppressor deletion. HCT116 PTEN-null viability, CellTiter-Glo, 60 h; stronger effect = lower value. viability, % at 10 µM. hit rate 1.2% among 140,000. AID 827;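 active means viability at or below a set limit, 4 SD under the median of all tested compounds, cut at about 3.7% in these data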;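 further: PTEN knockout HCT116 line with beta catenin targeted HCT116 as companion control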
HCT116 bCat-KO: beta-catenin-lacking colon tumor cell growth suppression; hit rate 1.5% among 140,000; HCT116 beta-catenin knockout viability, CellTiter-Glo, 60 h; stronger effect = lower value; viability, % at 10 µM;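 active means viability at or under a set limit, the compound median less 4 SD, cut at about 6% in these data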;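 further: 0% = Hyamine 1622 control at 20 µM and 100% = untreated cell control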
p97 inhibitor: human p97 ATPase inhibition; inhibition, % at 8 µM; hit rate 0.42% among 220,000; P55072; recombinant p97 ATPase, Kinase-Glo ATP luminescence, 3 h; in the data active means inhibition above about 15%;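 further: 0% = DMSO vehicle and 100% = wells lacking enzyme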
Target sequence (P55072 whole entry, looked up): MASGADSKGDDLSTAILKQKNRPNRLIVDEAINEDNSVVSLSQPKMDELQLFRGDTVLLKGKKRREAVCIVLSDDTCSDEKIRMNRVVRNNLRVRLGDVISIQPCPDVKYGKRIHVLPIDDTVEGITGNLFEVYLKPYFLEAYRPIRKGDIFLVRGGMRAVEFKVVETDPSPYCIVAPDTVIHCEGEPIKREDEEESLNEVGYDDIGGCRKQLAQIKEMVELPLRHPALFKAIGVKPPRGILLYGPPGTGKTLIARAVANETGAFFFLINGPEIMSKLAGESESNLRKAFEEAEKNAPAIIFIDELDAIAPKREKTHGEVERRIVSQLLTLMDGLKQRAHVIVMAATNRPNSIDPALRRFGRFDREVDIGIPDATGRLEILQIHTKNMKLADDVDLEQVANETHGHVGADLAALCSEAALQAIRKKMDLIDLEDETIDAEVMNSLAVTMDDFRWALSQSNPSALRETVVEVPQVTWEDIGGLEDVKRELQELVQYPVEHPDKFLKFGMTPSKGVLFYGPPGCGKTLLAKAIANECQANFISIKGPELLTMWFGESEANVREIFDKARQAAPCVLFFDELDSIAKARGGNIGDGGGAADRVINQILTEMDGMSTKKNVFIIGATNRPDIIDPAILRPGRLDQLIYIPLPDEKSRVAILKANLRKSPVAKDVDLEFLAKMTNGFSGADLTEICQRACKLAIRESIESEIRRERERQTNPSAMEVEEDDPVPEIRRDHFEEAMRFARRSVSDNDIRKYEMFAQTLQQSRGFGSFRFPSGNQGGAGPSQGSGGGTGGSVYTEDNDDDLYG
ROMK mod: modulates human ROMK potassium channel activity; B-score at 10 µM; Tet-inducible ROMK, thallium flux fluorescence; actives lie on both sides; P48048; hit rate 2% among 130,000;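 active means signal ratio slope over the read window, or its plate-corrected B-score, at least 3 SD from the plate mean, either direction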;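 further: B-score of the F/F0 ratio slope over 7 to 12 s after thallium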
Insulin prom inh: TRM-6 insulin promoter activity inhibition; TRM-6 cells (human fetal islet line), insulin promoter-eGFP reporter, imaging; reporter expression induced with tamoxifen; inhibition, % at 2 µM; hit rate 0.9% among 130,000;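 active means inhibition above the mean plus 3 SD, with well images judged a real hit on visual review, cut at about 60% in these data, passing the limit was not always enough; inconclusive means inhibition over the cutoff but images rejected on review; inactive means inhibition not above the cutoff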
Lmaj promast: inhibitors of Leishmania major promastigote growth; inhibition, % at 10 µM; Leishmania major promastigotes, resazurin fluorescence viability; AID 1063; hit rate 9% among 200,000; in the data active means inhibition above about 50%;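 further: promastigotes grown with compound for 44 hours at 28 °C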
p97 inh conf: confirmation of human p97 ATPase inhibitors; shares compounds with p97 inhibitor; inhibition, % at 8 µM; hit rate 44% among 760; recombinant p97 ATPase, Kinase-Glo ATP luminescence;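 active means percent inhibition of p97 ATPase above a set limit, the primary screen's mean plus 3 SD, cut at about 15% in these data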;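 further: 0% = DMSO wells and 100% = wells lacking p97 protein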
ROMK retest: confirmation of human ROMK potassium channel modulators | normalized thallium flux (F/F0 slope) at 10 µM | AID 1917 | hit rate 54% among 3,000 | ROMK thallium flux, fluorescence ratio; stronger effect = lower value | shares compounds with ROMK mod;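 active means Flux at 10 µM at least 3 SD below or above vehicle control mean in one or both replicates; inconclusive means no clear call, values can overlap the other calls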
* = called active by the depositor; ? = inconclusive; / = no result shown.

SMILES	HCT116 PTEN-null	HCT116 bCat-KO	p97 inhibitor	ROMK mod	Insulin prom inh	Lmaj promast	p97 inh conf	others
Cc1ccc(S(=O)(=O)NCC2CCC(C(=O)NCCCOC(C)C)CC2)cc1 (centres undefined)	101	91	-2	0.65	17	-4	/
NCCCC[C@H](N)c1nnc([C@H](CC(=O)O)NC(=O)C2CCNCC2)o1	/	/	3	/	/	-3	/
COC(=O)/C=C1/S/C(=N/NC(=O)c2ccc(Cl)cc2Cl)NC1=O	/	/	22*	/	/	/	21*
COc1ccc(CCNC(=O)C2CCN(S(C)(=O)=O)CC2)cc1OC	90	88	-1	0.78	5	-5	/
Cc1nnc(SCC(=O)NC(C)(C)C)n1NCc1c(F)cccc1Cl	/	/	1	-0.018	/	-3	/
COc1ccc(/C=N/NC(=O)Cn2ccnc2C)cc1OC	/	/	18*	/	/	/	5
CS(=O)(=O)c1sc(C#N)c2c1C(=O)CC(c1ccccc1)C2 (centres undefined)	/	/	25*	/	/	/	22*
CCCCOc1ccc(CC(=O)NO)cc1	92	93	4	/	-36	-9	/	ROMK retest=0.081
Cc1ccccc1NC(=O)CS(=O)(=O)c1cn(CC(=O)N2CCOCC2)c2ccccc12	/	/	0	2*	/	3	/	ROMK retest=0.073
Cc1cc(/C=C2\SC(=S)NC2=O)c(C)n1-c1cccc(O)c1	/	/	18*	/	/	/	16*	ROMK retest=0.053*
C=C(CC1([C@@H](NP(=O)(c2ccccc2)c2ccccc2)[C@H]2C[C@@H]2CCCC)CC1)c1ccccc1	30	46	-4	-1.1	-19	10	/
CC1=NN(c2ccccc2)C(=O)/C1=C/c1cccs1	89	95	17*	-3.4*	27	11	7	ROMK retest=0.048*
Cc1[nH][nH]c(=O)c1C(c1c(C)[nH][nH]c1=O)c1cn(Cc2ccc(Cl)c(Cl)c2)c2ccccc12	5	8	42*	/	/	99*	2	ROMK retest=0.056*
COc1ccc(C(=O)NC2c3ccccc3-c3ccccc32)cc1	80	88	7	/	/	-5	/
CCOc1ccc(C(=O)NCC(=O)OCC(=O)Nc2ccc(C)c(S(=O)(=O)N(C)C)c2)cc1	/	/	-1	-0.14	/	-2	/
CC(C)Cc1cc(C(=O)N2CCN(C(c3ccccc3)c3ccccc3)CC2)no1	90	103	-24	/	/	-3	/	ROMK retest=0.062*
CC(=O)N1C(=O)C(=C2C=C(C)OC(C)=C2)c2ccccc21	27	32	-6	/	/	-2	/	ROMK retest=0.062*
Cc1cccc(NC(=S)NCCc2ccccc2)n1	/	/	2	1.1	/	6	/
CCOC(=O)c1cnc(SCCN2CCOCC2)nc1N	/	/	5	0.91	21	-5	/
Cc1cc(NC(=O)CCSc2ccc(Cl)cc2)no1	/	/	-1	-0.098	/	3	/
O=c1[nH]c2ccccc2n2cnnc12	/	/	0	0.14	/	-1	/
CCCOc1ccc(C(=O)C(c2ccccc2)N2CCOCC2)cc1 (centres undefined)	86	83	0	/	-60	-1	/
CC1=NN(c2ccccc2)C(=O)/C1=C/C=C/C=C/N(C)C	/	/	-3	-2.4*	-47	-2	/	ROMK retest=0.065*
CCOC(=O)c1cc2c(ccn2C)n1Cc1ccccc1C	86	87	3	-0.97	/	7	/
CNC(=O)Cn1c(C)cc(=O)c2cccc(C)c21	/	/	2	/	/	/	/
SMILES	HCT116 PTEN-null	HCT116 bCat-KO	p97 inhibitor	ROMK mod	Insulin prom inh	Lmaj promast	p97 inh conf	others
COc1ccccc1/C=N/NC(=O)Cn1cnc([N+](=O)[O-])n1	/	/	-1	-0.26	20	4	/
C/C(=N/NC(N)=S)c1ccc(Br)s1	/	/	1	-1.6	/	4	/
Cc1ccc2[nH]cc(C(=O)CCl)c2c1	2.3*	2.8*	33*	-4.2*	-4	81*	46*	ROMK retest=0.055*
CC(C)CNS(=O)(=O)c1ccc(CCC(=O)NC2CCCC2)cc1	/	/	1	-0.38	/	2	/
CC(=O)Nc1nc(-c2ccc(Cl)cc2)ns1	80	73	7	0.054	-86	0	/
Cc1cccc(C)c1NC(=O)CSCc1cccc(CSCC(=O)Nc2c(C)cccc2C)n1	88	99	16*	0.97	54	1	4
CC(C)CCOC(=O)C[N+](C)(C)CCOC1CC2CCC1(C)C2(C)C (centres undefined)	/	/	2	-4.1*	-12	91*	/	ROMK retest=0.052*
Cc1cc[n+](-c2ccccc2)c2ccccc12	/	/	-6	-0.005	/	3	/
O=C(NC(Nc1nc2ccc([N+](=O)[O-])cc2s1)(C(F)(F)F)C(F)(F)F)c1ccccc1Cl	1.4*	1.7*	11	/	/	100*	/	ROMK retest=?
COc1cc(/C=C2/CC/C(=C/c3ccc(O)c(OC)c3)C2=O)ccc1O	/	/	35*	/	/	/	17*	ROMK retest=0.051*
Cc1ccc2[nH]c3c(N4CCN(Cc5ccc6c(c5)OCO6)CC4)ncnc3c2c1	11	11	1	-3.8*	/	62*	/	ROMK retest=0.061*
c1coc(-c2nc(-c3ccco3)c(-c3ccco3)nc2-c2ccco2)c1	87	94	40*	/	/	1	9
CC(=O)Oc1ccccc1C1OC(=O)c2ccccc2N1C(C)=O (centres undefined)	102	106	-4	0.91	-34	-3	/	ROMK retest=0.087
Cc1cc(N)c2cc(NC(=O)/C=C/c3ccccc3Cl)ccc2n1	/	/	24*	/	/	/	23*	ROMK retest=0.055*
O=[N+]([O-])c1cc(Oc2cccnc2)cc([N+](=O)[O-])c1	97	89	8	0.62	57	39	/
Cc1cc(NC(=O)c2ccc3c(c2)OCCO3)ccc1NC(=O)c1cc2ccccc2o1	/	/	16*	0.7	40	10	15*
CCOC(=O)c1ccc(NC(=O)CSCCC(=O)O)cc1	/	/	6	0.018	-20	-2	/
COc1cc(/C=C2\CC/C(=C\c3ccc(OCCO)c(OC)c3)C2=O)ccc1OCCO	/	/	15*	-2.4*	/	7	5	ROMK retest=?
CCN(CC(=O)Nc1cc(OC)ccc1OC)Cc1nc2ccccc2c(=O)[nH]1	/	/	3	2.8*	-87	2	/	ROMK retest=0.07
COCCCNC(=O)c1cccn2c(=O)c3cc4ccccc4cc3nc12	4	4.3*	15*	/	-5	90*	-14	ROMK retest=0.054*
CCCC(=O)Nc1ccc(N2CCN(S(C)(=O)=O)CC2)cc1	95	90	3	1.8	56	8	/
Cc1cccc(C)c1NC(=O)CNC(=O)CCC(=O)c1cccs1	88	95	-4	0.89	-26	18	/
CCN(CC)CCN(C(=O)c1ccc2c(c1)CCCC2)c1nc2ccc(F)cc2s1	/	/	6	-0.83	?	35	/
Cc1[nH]c2ccccc2c1C(=O)COC(=O)c1ccc[n+]([O-])c1	/	/	10	/	/	/	/
CCCCn1[nH]c(-c2ccccc2)cc1=O	101	91	21*	/	47	-5	6
CCCC1=Nc2cc(C(=O)NCCCOC(C)C)ccc2Sc2ccccc21	20	18	-9	1.9	11	12	/
Cc1ccc(C(=O)CCC(=O)Nc2ccc(Cl)c(S(=O)(=O)Nc3cccc(Cl)c3)c2)cc1	84	91	-1	-0.33	/	14	/

Bioassay records (PubChem)
